Test results: PubChem BioAssay (NCI)
This is part of a sample that, as a whole, favours compounds with a hit. Of some 83,000 tested, about 20% had one in any assay.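 Note: values are percent growth. 100 is the growth of untreated cells, values between 100 and 0 indicate rising inhibition; between -100 and 0 indicates cell death.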 Unmarked numbers belong to inactive results. Active and inactive are the calls of the source. The calls were made as follows: active = growth percent below 10; inactive = the rest.

test system: MCF7 breast; assay: NCI-60 one-dose screen, 48 h (100 = growth as untreated, 0 = no growth, -100 = all killed); conditions: 10 µM unless noted

| Structure (SMILES) | growth |
| --- | --- |
| CCCCOC(OCCCC)c1ccccc1 | 97.8% |
| O=C(O)c1cccc([N+](=O)[O-])c1O | 119% |
| O=C1c2ccccc2C(=O)N1OCc1ccccc1 | 99.5% |
| C[C@@H](c1ccccc1)[C@@H](C(=O)O)c1ccccc1 | 93.4% |
| CC1=CC(C)(C)NC(=S)N1c1ccc(S(=O)(=O)O)c2cccc(S(=O)(=O)O)c12 | 108% |
| CC(=O)OC(OC(C)=O)C1CCCO1 (stereo unspecified) | 92.1% |
| c1ccc2c(N3CCCCC3)ncnc2c1 | 96.6% |
| S=c1nn[nH]c2ccccc12 | 99.2% |
| O=c1[nH]c(O)c(/C=C2/C=Nc3ccccc32)[nH]1 | 56.3% |
| CC1OC(Oc2c(-c3ccc(O)c(O)c3)oc3cc(O)cc(O)c3c2=O)C(O)C(O)C1O (stereo unspecified) | 101% |
| Cc1ccc(O)c(C(=O)c2ccccc2)c1 | 105% |
| OCC1OC(OC2C(O)C(CO)OC2(CO)OC2OC(CO)C(O)C(O)C2O)C(O)C(O)C1O (stereo unspecified) | 95% |
| C[N+](C)(C)C(=O)c1ccccc1 | 96.2% |
| O=[N+]([O-])c1ccc(Cl)c(S(=O)(=O)O)c1 | 98.4% |
| Cc1cc2ccccc2c(O)c1C#N | 99.3% |
| COc1ncnc2c1cnn2C | 101% |
| NC(C(=O)O)c1ccc([N+](=O)[O-])cc1 (stereo unspecified) | 95.3% |
| CC(O)COc1ccc(-c2ccccc2)cc1 (stereo unspecified) | 100% |
| C1CNC(C2=NCCN2)=N1 | 98.7% |

| Structure (SMILES) | growth |
| --- | --- |
| CN(C)C(C)(C)CC(C)(C)C | 101% |
| O=[N+]([O-])c1ccc(S(=O)(=O)NN=C2CCCCC2)cc1 | 102% |
| C[C@]12CC[C@@H]3c4ccc(OCC(=O)O)cc4CC[C@H]3[C@@H]1CCC2=O | 130% |
| Nc1ncnc2[nH]ncc12 | 7.48% (active) |
| CCCNc1ccc(C2=NCCCN2)cc1 | 97.7% |
| O=C(N/N=C/c1ccccc1O)Nc1nn[nH]n1 | 88.6% |
| Cc1ccc(CCCC(=O)O)c(C)c1 | 105% |
| CC(=O)c1cc2c(cc1F)C(C)(C)CCC2(C)C | 101% |
| CN(c1ccccc1)c1ncnc2c1ncn2C | 97.8% |
| CCCCC1(CC)COC(CCC)OC1 (stereo unspecified) | 96.6% |
| CCC(C#N)(CC)c1ccccc1 | 95.4% |
| FC(F)(F)c1ccc2c(c1)N(CCCN1CCN(C3CC3)CC1)c1ccccc1S2 | 77.3% |
| CC1NC(=O)NC1CCCCCC(=O)O (stereo unspecified) | 99.8% |
| COS(=O)(=O)c1ccc(Br)cc1 | 97.3% |
| O=[N+]([O-])c1cccc(N=Nc2ccc(O)cc2O)c1 | 84.3% |
| Cc1cc(OCCO)cc(C)c1Cl | 110% |
| Cc1cc(O)ccc1O | 94.7% |
| CCOc1ccc(Br)cc1/C=N\N=C\c1cc(Br)ccc1OCC | 101% |

test system: HCT-116 colon; assay: as above; conditions: 10 µM

| Structure (SMILES) | growth |
| --- | --- |
| CCCCOC(OCCCC)c1ccccc1 | 112% |
| O=C(O)c1cccc([N+](=O)[O-])c1O | 98.9% |
| O=C1c2ccccc2C(=O)N1OCc1ccccc1 | 99.8% |
| C[C@@H](c1ccccc1)[C@@H](C(=O)O)c1ccccc1 | 102% |
| CC1=CC(C)(C)NC(=S)N1c1ccc(S(=O)(=O)O)c2cccc(S(=O)(=O)O)c12 | 107% |
| CC(=O)OC(OC(C)=O)C1CCCO1 (stereo unspecified) | 91.3% |
| c1ccc2c(N3CCCCC3)ncnc2c1 | 88.4% |
| S=c1nn[nH]c2ccccc12 | 103% |
| O=[N+]([O-])c1ccc(Sc2ccncn2)c([N+](=O)[O-])c1 | 20.1% |
| O=c1[nH]c(O)c(/C=C2/C=Nc3ccccc32)[nH]1 | 96.4% |
| CC1OC(Oc2c(-c3ccc(O)c(O)c3)oc3cc(O)cc(O)c3c2=O)C(O)C(O)C1O (stereo unspecified) | 105% |
| Cc1ccc(O)c(C(=O)c2ccccc2)c1 | 102% |
| OCC1OC(OC2C(O)C(CO)OC2(CO)OC2OC(CO)C(O)C(O)C2O)C(O)C(O)C1O (stereo unspecified) | 97.8% |
| C[N+](C)(C)C(=O)c1ccccc1 | 97.9% |
| O=[N+]([O-])c1ccc(Cl)c(S(=O)(=O)O)c1 | 104% |
| Cc1cc2ccccc2c(O)c1C#N | 105% |
| COc1ncnc2c1cnn2C | 103% |
| NC(C(=O)O)c1ccc([N+](=O)[O-])cc1 (stereo unspecified) | 105% |
| CC(O)COc1ccc(-c2ccccc2)cc1 (stereo unspecified) | 97.7% |
| C1CNC(C2=NCCN2)=N1 | 96.7% |

| Structure (SMILES) | growth |
| --- | --- |
| CN(C)C(C)(C)CC(C)(C)C | 100% |
| O=[N+]([O-])c1ccc(S(=O)(=O)NN=C2CCCCC2)cc1 | 97.8% |
| C[C@]12CC[C@@H]3c4ccc(OCC(=O)O)cc4CC[C@H]3[C@@H]1CCC2=O | 103% |
| Nc1ncnc2[nH]ncc12 | 5.13% (active) |
| CCCNc1ccc(C2=NCCCN2)cc1 | 97% |
| O=C(N/N=C/c1ccccc1O)Nc1nn[nH]n1 | 89% |
| Cc1ccc(CCCC(=O)O)c(C)c1 | 103% |
| CC(=O)c1cc2c(cc1F)C(C)(C)CCC2(C)C | 94.4% |
| CN(c1ccccc1)c1ncnc2c1ncn2C | 104% |
| CCCCC1(CC)COC(CCC)OC1 (stereo unspecified) | 98.8% |
| COc1cc2c3cc1Oc1c(OC)c(OC)cc4c1C(Cc1ccc(O)c(c1)Oc1ccc(cc1)CC3N(C)CC2)N(C)CC4 (stereo unspecified) | -94.7% (active) |
| CCC(C#N)(CC)c1ccccc1 | 105% |
| FC(F)(F)c1ccc2c(c1)N(CCCN1CCN(C3CC3)CC1)c1ccccc1S2 | 42.7% |
| CC1NC(=O)NC1CCCCCC(=O)O (stereo unspecified) | 105% |
| COS(=O)(=O)c1ccc(Br)cc1 | 93.9% |
| O=[N+]([O-])c1cccc(N=Nc2ccc(O)cc2O)c1 | 14.3% |
| Cc1cc(OCCO)cc(C)c1Cl | 101% |
| Cc1cc(O)ccc1O | 96.4% |
| CCOc1ccc(Br)cc1/C=N\N=C\c1cc(Br)ccc1OCC | 97.8% |
